Laboratory results published in ChEMBL document CHEMBL3988442, “University of Dundee, Small-Polar-MMV Screening Library” (2021).

Target: T1, Tyrosyl-tRNA synthetase, putative (Trypanosoma cruzi (strain CL Brener)) (UniProt Q4DSP6)
T1 sequence (whole entry): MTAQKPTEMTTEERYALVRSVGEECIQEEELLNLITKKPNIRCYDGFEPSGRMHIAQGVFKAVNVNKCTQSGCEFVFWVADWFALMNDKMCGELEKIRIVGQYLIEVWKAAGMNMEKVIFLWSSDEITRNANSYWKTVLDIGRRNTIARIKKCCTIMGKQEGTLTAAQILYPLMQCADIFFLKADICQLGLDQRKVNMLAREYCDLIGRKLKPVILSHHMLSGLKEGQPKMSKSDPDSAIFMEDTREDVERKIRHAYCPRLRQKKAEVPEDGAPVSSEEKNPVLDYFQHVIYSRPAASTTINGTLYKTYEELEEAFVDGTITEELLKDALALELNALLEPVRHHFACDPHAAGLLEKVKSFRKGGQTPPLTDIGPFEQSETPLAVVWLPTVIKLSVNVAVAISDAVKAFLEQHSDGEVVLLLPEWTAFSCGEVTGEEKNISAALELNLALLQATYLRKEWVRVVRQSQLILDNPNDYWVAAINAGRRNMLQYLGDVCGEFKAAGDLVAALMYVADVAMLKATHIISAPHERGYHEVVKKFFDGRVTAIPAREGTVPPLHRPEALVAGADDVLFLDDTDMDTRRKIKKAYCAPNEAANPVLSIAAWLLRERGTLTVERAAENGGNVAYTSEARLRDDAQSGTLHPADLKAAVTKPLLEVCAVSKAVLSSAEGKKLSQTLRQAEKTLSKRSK
Assay: Trypanosoma cruzi tyrosyl tRNA synthetase (TcYRS) _High Tyrosine SOP
Type: functional
Set-up: scale not given: in the data most compounds retested in dose-response had high values
Conditions: 30 µM

| SMILES | Percent Effect [%] |
| --- | --- |
| CN1CCN(CCO)C(=O)C12CCN(Cc1ccsc1)CC2 | 3.87 |
| Cc1ccc(C(=O)N2CCC3(CC2)CC(N2CCOCC2)C3)cc1 | 3.87 |
| Cn1ncc2c1NC(=O)CC2c1ccc(O)cc1 (stereo unspecified) | 0.532 |
| CNC(=O)c1cc(S(=O)(=O)C(C)C)cs1 | 6.76 |
| CCC1c2ccsc2CCN1C(=O)NCc1cc[nH]n1 (stereo unspecified) | 2.39 |
| CC[C@@H]1N(Cc2ccsc2)CCC[C@]12CCC(=O)N2CCOC | 7.73 |
| CCNC(=O)[C@@H]1C[C@@H](NC(=O)Cc2ccncc2)CN1Cc1ccsc1 | 4.79 |
| O=C(NCCO)c1ccn(-c2ccc3ccccn23)n1 | 11.1 |
| NC[C@H]1CC[C@H](C(NC(=O)c2ccccc2)c2ccccn2)CC1 (stereo partly specified) | 10.6 |
| O=C(C1CCOC1)N1CCc2ncc(CNc3ccccn3)n2CC1 (stereo unspecified) | 3.68 |
| CCc1nc(C2CCCN2CCn2cncn2)no1 (stereo unspecified) | 1.96 |
| CC(C)(C)n1ncc2c1NC(=O)CC2c1ccsc1 (stereo unspecified) | 4.79 |
| Cn1nc2c(cc1=O)CN(Cc1nnc(-c3ccco3)o1)CC2 | 4.31 |
| CCc1nc(CC(=O)N2CCCC2Cn2cccn2)cs1 (stereo unspecified) | 2.63 |
| CC(C)c1nnc2n1CCN(C(=O)c1ccc3cc[nH]c3c1)C2 | 5.79 |
| O=C(O)c1cc(S(=O)(=O)N2CCOc3ccccc32)ccc1F | -0.478 |
| CCCc1cc(CNC(=O)C2CCOc3ccccc3C2)on1 (stereo unspecified) | 5.85 |
| Cc1cc(NC(=O)NCC2CCOC2)no1 (stereo unspecified) | 4.74 |
| CC(C)c1nc(C2CCCN2CC(=O)Nc2nncs2)no1 (stereo unspecified) | 5.79 |
| CCOC1CCCN(C(=O)c2sccc2-n2cnnn2)C1 (stereo unspecified) | 8.13 |
| CC(=O)N1C[C@@H](c2ccsc2)[C@@H]2CN(Cc3ccccc3)CC[C@@H]21 | 10.6 |
